Data from PubChem BioAssay AID493194 (Broad Institute, 2011).
Results with a measured potency or affinity are listed apart. Results filed as inconclusive are left out. Calls of active or inactive are those of the source.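 How the source made its calls: active means a valid curve of falling signal whose half-effect concentration is at most ten times the top tested dose; inconclusive means flat curve at 30 to 70% inhibition, or poor fit; inactive means signal rise, flat within 30%, or potency beyond limit.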

biological target: Scavenger receptor class B member 1 (Mus musculus) (UniProt Q61009); assay: mouse SR-BI DiI-HDL uptake blockers – ldlA[mSR-BI] cells, fluorescence, cherry pick, dose response (AID 493194); conditions: CHO ldlA[mSR-BI] DiI-HDL uptake fluorescence, 3 h; series mostly up to 35 µM;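 further: CHO cells lacking LDL receptor and overexpressing mouse SR-BI; cellular uptake of fluorescently labeled HDL measured as cell fluorescence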
Sequence (Q61009 whole entry, looked up): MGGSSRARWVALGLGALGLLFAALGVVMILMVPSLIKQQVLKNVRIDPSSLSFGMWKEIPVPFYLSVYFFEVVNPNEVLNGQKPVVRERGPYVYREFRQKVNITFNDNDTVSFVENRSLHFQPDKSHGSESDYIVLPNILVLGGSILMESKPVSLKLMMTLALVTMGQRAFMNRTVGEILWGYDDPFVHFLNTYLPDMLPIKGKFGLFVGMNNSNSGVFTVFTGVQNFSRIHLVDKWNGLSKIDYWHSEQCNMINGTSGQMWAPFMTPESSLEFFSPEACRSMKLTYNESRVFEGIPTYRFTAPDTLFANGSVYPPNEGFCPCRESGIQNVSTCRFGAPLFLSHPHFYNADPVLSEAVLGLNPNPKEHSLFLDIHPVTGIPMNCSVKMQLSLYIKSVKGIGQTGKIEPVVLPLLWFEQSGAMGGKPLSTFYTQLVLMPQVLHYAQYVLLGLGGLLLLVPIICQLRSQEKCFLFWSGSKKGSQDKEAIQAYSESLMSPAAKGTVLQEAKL

outcome, inactive:
COC(=O)/C=C/c1ccc2c(c1)S(=O)(=O)N(c1cccc(OC)c1)[C@H]2CC(=O)OC, O=C(NCCn1cc(SCC(=O)N2CCOCC2)c2ccccc21)c1c(F)cccc1F, Cc1cc(N(C)C(=O)c2ccc3c(c2)S(=O)(=O)c2cc(Cl)ccc2C3=O)c(C(F)(F)F)o1, Cc1sc(NC(=O)c2cccc([N+](=O)[O-])c2)c(C(N)=O)c1-c1ccc(C(C)(C)C)cc1, COc1ccccc1CCc1nnc(CCC(=O)N(C)Cc2cccc3cnccc23)o1, COc1ccc(C)cc1N(CC(=O)NC1CCCC1)C(=O)Cn1nnc(-c2ccc(C)o2)n1, CC(=O)c1c(C)[nH]c(C(=O)OCc2nc3ccsc3c(=O)[nH]2)c1C, COc1ccc(C2/C=C\CN(S(=O)(=O)c3ccc(C)cc3)CC(=O)N2Cc2ccc(F)cc2)cc1 (stereo not drawn), C=CCOC(=O)c1[nH]c2c(c1C)C(=O)CC(c1cc(OC)c(OC)c(OC)c1)C2 (stereo not drawn), Cc1ccc(NC(=O)c2cc(S(=O)(=O)N3CCOCC3)c(Br)s2)cc1, COCCNC(=O)c1ccc(CS(=O)(=O)c2cccc(C(F)(F)F)c2)o1, CC[C@H](C)[C@H](NC(=O)c1ccc(Cl)cc1)C(=O)OCC(=O)c1ccc2c(c1)NC(=O)CO2, COc1cc(/C=C\C(=O)NCc2ccc3c(c2)cc(C)n3C)cc(OC)c1OC, CS(=O)(=O)N1CCc2cc(C(=O)Nc3cccc([N+](=O)[O-])c3)ccc21, COc1ccccc1NC(=O)CN1CCN(CC(=O)Nc2ccc(OCc3ccccc3)cc2)CC1, CCOC(=O)C1=CN(c2cccc(F)c2)C=C(C(=O)OCC)C1c1cc(OC)c(O)c([N+](=O)[O-])c1, CC1CN(c2oc(COc3ccc(Cl)cc3Cl)nc2C#N)CC(C)O1 (stereo not drawn), N#Cc1ccc(C(=O)N2CCC3CC2c2cc(-c4ccc(F)cc4)ccc23)cc1 (stereo not drawn), COc1ccc(C(=O)N2CCN(c3ccc([N+](=O)[O-])c(NCCc4ccc(OC)c(OC)c4)c3)CC2)cc1, Cc1ccccc1C(=O)N1CCc2cc(-c3nc(NC(=O)Cc4ccc5c(c4)OCO5)sc3C)ccc21, CCOC(=O)C1CCCN(S(=O)(=O)NC[C@H]2O[C@@H](n3cnc4c(N)ncnc43)[C@H](O)[C@@H]2O)C1 (stereo partly drawn), COc1cc(/C=C/C(=O)Nc2cccc(S(=O)(=O)NC3=NCCCCC3)c2)ccc1OCC#N, COc1cccc(-c2csc(N3CCN(CC(=O)NNC(=O)c4ccc(Br)cc4)CC3)n2)c1, COc1ccc(OC)c(CCNC(=O)c2ccc(NC3=NC4CS(=O)(=O)CC4S3)cc2)c1 (stereo not drawn), O=C(c1cccc(Cl)c1)N1CCC2CC1c1cc(-c3ccccc3)ccc12 (stereo not drawn), COC(=O)C1C(=O)c2c([nH]c(C(=O)OC3CCCC3C)c2C)CC1C (stereo not drawn), COCCCNc1nc2c(-c3cccc(C)c3)nnn2c2ccccc12, COC(=O)c1cnc(Oc2ccc(NC(=O)NC(=O)c3c(OC)cccc3OC)cc2)cc1C(F)(F)F, Cn1c(CCN2CCN(c3ccccn3)CC2)nc2cc(NS(=O)(=O)c3ccc(Cl)cc3)ccc21, COc1ccc2c(c1)-c1c(sn(-c3ccc(OC)c(OC)c3)c1=S)C(C)(C)N2, O=C(NCCn1cc(SCc2ccccc2)c2ccccc21)c1c(F)cccc1F, CCOC(=O)C1=C(CNCCOc2ccc(OC)cc2)NC(=O)NC1c1ccc2c(c1)OCO2 (stereo not drawn), CCN(C(=O)COn1nnc2ccc(S(=O)(=O)N(C)C)cc21)C1CCS(=O)(=O)C1 (stereo not drawn), COc1ccc(CCNC(=O)c2ccc3c(c2)N(Cc2ccc(C)cc2)CCS3)cc1OC, Cc1ccc(CNC(=O)c2ccc(N3CCC4(CC3)CC(c3cccc(Br)c3)=NO4)c([N+](=O)[O-])c2)cc1, COc1ccc([C@H]2CC(=O)C=C(c3cccc4c3sc3ccccc34)C2)cc1OC, Cc1cccc(NC(=O)N2C3CCCC2CC(NC(=O)C(C)(C)C)C3)c1 (stereo not drawn), O=C(CN1CCOCC1)Nc1nc(-c2ccc3c(c2)CCN3S(=O)(=O)c2ccccc2)cs1
